Compound activity deposited in PubChem BioAssay by National Center for Advancing Translational Sciences (NCATS).
The list is not random: actives were taken first. Their share in the collection is about 18%.
PLK1 PBD block = inhibitors of human PLK1 polo-box domain binding; Plk1 PBD binding of FITC phosphopeptide, fluorescence polarization; Potency, µM, most hits filed as inhibitors; P53350; 2.8% of 360,000 active; also: series mostly up to about 57 µM; nearly all actives have a fitted effect of over 65% in size
TDP1 cell noCPT = qHTS for Inhibitors of human tyrosyl-DNA phosphodiesterase 1 (TDP1): qHTS in cells in absence of CPT. DT40 Tdp1-/- hTDP1 cells, no CPT, ATP luminescence, 48 h. Potency, µM (top dose mostly 46.2 µM), most hits filed as inhibitors. 15% of 420,000 active; also: nearly all actives have a fitted effect of over 55% in size
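Chicken DT40 Tdp1-/- cells stably complemented with human TDP1 were seeded at 400 cells/well with DMSO in place of 20 nM camptothecin. After compound pinning, cells grew at least 48 hr at 37 °C; viability read by CellTiter-Glo luminescence.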
VDR inhibitor = blocks the human vitamin D receptor; Potency, µM, actives largely listed as inhibitors; 0.93% of 400,000 active; VDR-SRC2-3 peptide fluorescence polarization, 2 h; P11473
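Inhibition of the VDR/SRC2-3 peptide interaction is quantified by fluorescence polarization. Compounds (23 nl, pintool) incubate with the reagents for 2 hours at ambient room temperature.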
GCN5L2 inh = blocks human GCN5L2 histone acetyltransferase. GCN5L2 HAT assay, ThioGlo1 CoA-SH fluorescence. Potency, µM (highest dose often 58.9 µM), hits mostly inhibitors. 0.21% of 390,000 active
Target sequence (Q92830 whole entry, looked up): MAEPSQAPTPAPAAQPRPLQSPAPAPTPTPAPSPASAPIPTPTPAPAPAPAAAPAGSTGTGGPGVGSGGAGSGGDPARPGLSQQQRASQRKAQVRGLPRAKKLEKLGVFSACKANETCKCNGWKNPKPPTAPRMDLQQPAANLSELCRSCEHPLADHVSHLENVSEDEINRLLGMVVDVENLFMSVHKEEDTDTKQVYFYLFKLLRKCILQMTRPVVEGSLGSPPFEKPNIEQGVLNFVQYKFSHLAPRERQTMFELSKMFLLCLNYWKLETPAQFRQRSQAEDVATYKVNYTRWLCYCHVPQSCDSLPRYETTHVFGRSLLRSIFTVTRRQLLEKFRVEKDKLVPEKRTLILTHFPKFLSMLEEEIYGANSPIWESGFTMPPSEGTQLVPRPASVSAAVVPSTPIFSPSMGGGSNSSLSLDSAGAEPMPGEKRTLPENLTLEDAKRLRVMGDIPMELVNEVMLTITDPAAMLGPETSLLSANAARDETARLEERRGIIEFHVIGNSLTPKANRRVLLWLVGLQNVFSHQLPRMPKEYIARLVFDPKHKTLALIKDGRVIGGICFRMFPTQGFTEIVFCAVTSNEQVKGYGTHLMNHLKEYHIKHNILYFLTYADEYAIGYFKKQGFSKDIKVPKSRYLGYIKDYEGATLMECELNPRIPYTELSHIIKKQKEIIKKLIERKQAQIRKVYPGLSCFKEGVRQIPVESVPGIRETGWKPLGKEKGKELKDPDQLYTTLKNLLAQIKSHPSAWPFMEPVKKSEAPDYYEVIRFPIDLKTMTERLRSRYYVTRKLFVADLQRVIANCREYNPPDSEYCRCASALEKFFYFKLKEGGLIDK
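Enzyme at 20nM final was mixed with library compounds for 15 min at room temperature. Peptide H3(1-25) at 75uM, acetyl-CoA at 70uM and ThioGlo1 at 50uM were then added. Plates were read immediately and after 20 min (Ex340nm/Em540nm).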
TDP1 cell CPT = DT40-hTDP1 cell growth loss with CPT; AID 686979; 12% of 420,000 active; chicken DT40 Tdp1-/-;hTDP1 cells + 20 nM CPT, ATP luminescence, 48 h; Potency, µM (highest dose often 46.2 µM), actives largely listed as inhibitors; also: nearly all actives have a fitted effect of over 55% in size
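Chicken DT40 Tdp1-/- cells complemented with human TDP1, 400 cells/well, exposed to compounds plus 20 nM camptothecin for at least 48 h at 37 C; viability read as ATP content by CellTiter-Glo luminescence.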
TDP1 block = inhibitors of human tyrosyl-DNA phosphodiesterase TDP1; Potency, µM (highest dose often 130 µM), actives largely listed as inhibitors; 0.28% of 350,000 active; AID 485290; recombinant TDP1, AlphaScreen DNA substrate cleavage; also: nearly all actives have a fitted effect of over 40% in size
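Signal: AlphaScreen proximity between streptavidin donor and anti-FITC acceptor beads on intact substrate. Reaction: Tdp1 1 nM, substrate 15 nM final, 5 min RT after 15 min compound preincubation.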
Of the large screens only hits and unclear results are named; the others gave an inactive call. Calls follow the shape of the dose curve; as a rule, active = well fitted curve in the direction sought with a large enough effect; inconclusive = small, poorly fitted or top-dose-only effect, or another doubt; inactive = no such curve, though single readings can be large; an effect the other way counts as inactive or inconclusive.

C(=C\c1ccccc1)/CN1CCN(C(c2ccccc2)c2nnnn2Cc2ccccc2)CC1 (stereo unspecified)	TDP1 cell noCPT inconclusive, TDP1 cell CPT 29.1µM (no result: VDR inhibitor, GCN5L2 inh, TDP1 block)
Cc1nnc(-c2ccc(N3CCCCCC3)c([N+](=O)[O-])c2)o1	TDP1 cell noCPT inconclusive
COc1ccccc1CC(=O)Nc1cc(OC)c(NC(=O)c2ccccc2)cc1OC	TDP1 cell noCPT 13µM (no result: TDP1 block)
Cc1cc(-c2ccc(S(=O)(=O)N(C)Cc3ccccc3)cc2)on1	none
CNC(=S)N(Cc1ccc(OC)cc1)Cc1cc2cccc(C)c2[nH]c1=O	PLK1 PBD block 13µM, TDP1 cell noCPT 21µM, VDR inhibitor inconclusive, TDP1 cell CPT 18µM
O=C(NCCc1ccc(Cl)cc1)c1nnc(Cc2ccc(Cl)cc2Cl)o1	none (no result: PLK1 PBD block)
CC(=O)N1CCN(S(=O)(=O)c2cccc(C(=O)NNC(=O)c3ccc(Br)cc3)c2)CC1	none (no result: GCN5L2 inh, TDP1 block)
CN1CCN(C(CNC(=O)c2ccc(Br)o2)c2ccc(F)cc2)CC1 (stereo unspecified)	none (no result: TDP1 block)
Cc1onc(-c2ccccc2)c1C(=O)Nc1ccccc1NC(=O)c1c(-c2ccccc2)noc1C	TDP1 cell noCPT 18µM, TDP1 cell CPT 15µM
CNC(=S)N1N=C(c2ccccc2)CC1c1ccccc1Cl (stereo unspecified)	TDP1 cell noCPT inconclusive, TDP1 cell CPT inconclusive (no result: TDP1 block)
O=C1CC(N2CCN(S(=O)(=O)c3ccccc3F)CC2)C(=O)N1c1ccccc1Cl (stereo unspecified)	none
Cc1ccc(-n2ncc3c(SCc4ccccn4)ncnc32)c(C)c1	TDP1 cell noCPT 16µM, TDP1 cell CPT inconclusive
COCc1c(C(=O)NC2CCOC(C)(C)C2)cnn1-c1nccc(-c2cccs2)n1 (stereo unspecified)	none (no result: PLK1 PBD block, VDR inhibitor, GCN5L2 inh, TDP1 block)
COc1cc(C)ccc1S(=O)(=O)n1nc(C)cc1C	none
COc1ccccc1NC(=S)N(Cc1ccco1)Cc1cc2cc(C)ccc2[nH]c1=O	TDP1 cell noCPT 13µM, TDP1 cell CPT 9.2µM
Cc1ccccc1CN1CCN(S(=O)(=O)c2ccc(Cl)s2)CC1	TDP1 cell noCPT inconclusive, TDP1 cell CPT 23µM
CCC(=O)OC1(C)C(=O)C=C2C=C(CCCNC(=O)OC(C)(C)C)OC=C2C1=O (stereo unspecified)	none (no result: PLK1 PBD block, TDP1 cell noCPT, GCN5L2 inh, TDP1 cell CPT)
CC(C)(Cc1ccc(O)cc1)NC(=O)CC(=O)N/N=C/c1ccc(Cl)cc1	TDP1 cell noCPT 18µM, TDP1 cell CPT inconclusive (no result: TDP1 block)
CSCC[C@H](NC(=O)[C@H](CO)NC(=O)[C@H](Cc1ccc(O)cc1)NC(=O)[C@@H](N)CO)C(=O)N[C@@H](CCC(=O)O)C(=O)N[C@@H](Cc1cnc[nH]1)C(=O)N[C@@H](Cc1ccccc1)C(=O)N[C@@H](CCCNC(=N)N)C(=O)N[C@@H](Cc1c[nH]c2ccccc12)C(=O)NCC(=O)N[C@@H](CCCCN)C(=O)N1CCC[C@H]1C(=O)N[C@H](C(=O)NCC(=O)N[C@@H](CCCCN)C(=O)N[C@@H](CCCCN)C(=O)N[C@@H](CCCNC(=N)N)C(=O)N[C@@H](CCCNC(=N)N)C(=O)N1CCC[C@H]1C(=O)N[C@H](C(=O)N[C@@H](CCCCN)C(=O)N[C@H](C(=O)N[C@@H](Cc1ccc(O)cc1)C(=O)N1CCC[C@H]1C(=O)N[C@@H](CC(N)=O)C(=O)NCC(=O)N[C@@H](C)C(=O)N[C@@H](CCC(=O)O)C(=O)N[C@@H](CC(=O)O)C(=O)N[C@@H](CCC(=O)O)C(=O)N[C@@H](CO)C(=O)N[C@@H](C)C(=O)N[C@@H](CCC(=O)O)C(=O)N[C@@H](C)C(=O)N[C@@H](Cc1ccccc1)C(=O)N1CCC[C@H]1C(=O)N[C@@H](CC(C)C)C(=O)N[C@@H](CCC(=O)O)C(=O)N[C@@H](Cc1ccccc1)C(=O)O)C(C)C)C(C)C)C(C)C	none (no result: PLK1 PBD block, TDP1 cell noCPT, TDP1 cell CPT)
O=C(CN1CCN(c2ccc(F)cc2)CC1)N1CCC(Cc2ccccc2)CC1	TDP1 cell noCPT inconclusive, TDP1 cell CPT inconclusive
COc1cccc(CC(=O)Nc2nc(C)cs2)c1	none
CCOC(=O)CSc1nc2cc3c(cc2c(=O)n1CCCC(=O)NCCc1ccc(OC)c(OC)c1)OCO3	TDP1 cell noCPT 13µM, TDP1 cell CPT inconclusive (no result: PLK1 PBD block)
O=C1Nc2cc(Cl)cnc2N2CCCC12 (stereo unspecified)	PLK1 PBD block 30µM, VDR inhibitor inconclusive
CC(C)CNC(=O)COC(=O)c1c2c(nc3ccccc13)/C(=C/c1cccs1)CC2	TDP1 cell noCPT 25.9µM, GCN5L2 inh inconclusive, TDP1 cell CPT inconclusive (no result: TDP1 block)
O=C(NCCCC1CCCC1)C1CCC(=O)N(Cc2ccc(Cl)cc2)C1 (stereo unspecified)	TDP1 cell noCPT inconclusive, TDP1 cell CPT inconclusive
CN(C)Cc1ccccc1-c1cc(NC2CC2)ncn1	none (no result: PLK1 PBD block)
COCCOC(=O)C1=C(C)NC(C)=C(C(=O)OC(C)C)[C@@H]1c1cccc([N+](=O)[O-])c1	TDP1 cell noCPT inconclusive, TDP1 cell CPT inconclusive (no result: PLK1 PBD block, VDR inhibitor, GCN5L2 inh)
COC(=O)c1cccc(NC(=O)/C=C/c2cccc([N+](=O)[O-])c2)c1	TDP1 cell noCPT 13µM, TDP1 cell CPT inconclusive
Cc1cc(NS(=O)(=O)c2ccc(NC(=O)CSc3nc4sc(C)c(C)c4c(=O)[nH]3)cc2)no1	GCN5L2 inh 14µM
Cc1ccc2nc(-c3ccco3)c(CC(C)(C)C)n2c1	TDP1 cell noCPT 9.2µM, TDP1 cell CPT 10µM (no result: VDR inhibitor, GCN5L2 inh, TDP1 block)
CCC(C)(C)C1CCC2(CC1)NC(=O)N(CC(=O)NCCc1ccc(OC)c(OC)c1)C2=O (stereo unspecified)	TDP1 cell noCPT 12µM, TDP1 cell CPT inconclusive
CCN(CC)C(=O)[C@H]1CC(CC(=O)NCCN2CCOCC2)C(=O)N2CCc3c([nH]c4ccc(OC)cc34)[C@]12C (stereo partly specified)	none
N#C/C(=C/c1ccco1)C(N)=S	GCN5L2 inh inconclusive, TDP1 cell CPT inconclusive (no result: TDP1 block)
CN(CC(=O)Nc1ccc(F)c(F)c1F)C(=O)/C=C/c1ccco1	TDP1 block inconclusive
Cc1ccc(C(=O)NNC(=O)c2ccncc2)cc1[N+](=O)[O-]	none
CCOCCCn1c(SCC(=O)NCCCOC)nc2c(sc3ccccc32)c1=O	none (no result: PLK1 PBD block)
COC(=O)c1ccc(OCCOCCOc2cccc3ccc(C)nc23)cc1	TDP1 cell noCPT 23.1µM, TDP1 cell CPT inconclusive
CCn1c(COc2ccccc2C)nnc1SCC(=O)N1CCN(c2ccccc2)CC1	TDP1 cell noCPT 23µM, TDP1 cell CPT inconclusive
CC1(C)CN(Cc2ccccc2)C(=O)[C@H]1CC(=O)Nc1ccccc1	TDP1 cell noCPT inconclusive (no result: VDR inhibitor, GCN5L2 inh, TDP1 block)
COc1ccc(-n2c(SC3CCOC3=O)nc3ccccc3c2=O)cc1OC (stereo unspecified)	none
Cc1nc2scc(C)n2c(=O)c1S(=O)(=O)NC(C)c1ccccc1 (stereo unspecified)	PLK1 PBD block 19µM, TDP1 cell noCPT inconclusive, VDR inhibitor inconclusive, TDP1 cell CPT inconclusive
CC(C)c1nc2c(c(=O)c3ccccc3n2C)c(=O)n1-c1ccc(F)cc1	TDP1 cell noCPT 12µM, TDP1 cell CPT 15µM
N#Cc1ccc2[nH]cc(C3c4cc(F)ccc4C=C(c4ccsc4)N3c3ccc(C#CCCO)cc3)c2c1 (stereo unspecified)	TDP1 cell noCPT 18µM, TDP1 cell CPT inconclusive (no result: VDR inhibitor, GCN5L2 inh, TDP1 block)
COc1ccc(CNC(=O)[C@H](C)NC(=O)C2CC(=O)N(c3ccc(OC)cc3)C2)cc1 (stereo partly specified)	PLK1 PBD block 27µM, VDR inhibitor inconclusive, TDP1 cell CPT inconclusive
O=C(C1CCCO1)N1CCN(S(=O)(=O)c2ccc(Cl)cc2)CC1 (stereo unspecified)	none
COc1ccccc1N=c1oc2cc(O)ccc2cc1C(N)=O	TDP1 cell noCPT inconclusive, TDP1 cell CPT inconclusive
COC(=O)CCCC1=CC2=CC(=O)C(C)(OC(=O)c3cccs3)C(=O)C2=CN1C(CO)CO (stereo unspecified)	none (no result: PLK1 PBD block, TDP1 cell noCPT, VDR inhibitor, GCN5L2 inh, TDP1 cell CPT)
Cc1cc2ccccn2c1C(=O)c1ccc(F)cc1	TDP1 cell noCPT inconclusive
COCC(=O)N(Cc1cc2ccc(C)c(C)c2n2nnnc12)C1CCCC1	TDP1 cell noCPT inconclusive, TDP1 cell CPT inconclusive
